Structures are written as SMILES. Compounds without any hit were thinned out: in the full panel of roughly 83,000, 20% have a hit.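 Negative percent growth values reflect cell death: -40 means 40% of the cells present at the start died, and -100 means all died.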 A number with no mark means an inactive call. Activity calls are given as the source filed them. How the source made its calls: active means growth percent below 10; inactive means the rest.

This note sets out measurements from PubChem BioAssay (NCI).

Some test systems named below: NCI-H23 lung; NCI-H226 lung; NCI-H322M lung; HOP-62 NSCLC; NCI-H460 lung; HOP-92 NSCLC; NCI-H522 lung; A549/ATCC NSCLC; 786-0 renal; COLO 205 colon; DU-145 prostate; K-562 leukemia; MALME-3M melanoma; MDA-MB-231 breast; RXF 393 renal; SF-268 CNS; SF-295 CNS; SF-539 CNS; UACC-257 melanoma; M14 melanoma.
Holding throughout (assay): NCI-60 one-dose screen, 48 h (100 = growth as untreated, 0 = no growth, -100 = all killed)
Holding throughout (details): 10 µM unless noted

Take `O=C(C[n+]1cccc2cc(Cl)ccc21)c1ccc2c(c1)CCCC2`: the growth in the experiment on NCI-H23 lung is 8.05% (active); with NCI-H226 lung it was 39%; in the experiment with NCI-H322M lung, 61.6%; in the experiment with HOP-62 NSCLC it was 36.2%; in the experiment with NCI-H460 lung, 19.8%; in the experiment on HOP-92 NSCLC, 4.68% (active). Also, the growth with NCI-H522 lung is -3.94% (active); in the experiment with A549/ATCC NSCLC, 34.5%; in the experiment with 786-0 renal, 80.4%; with COLO 205 colon it was 2.8% (active); with DU-145 prostate, 10.5%; in the experiment on K-562 leukemia, 10.6%. The growth was -30.9% (active) in the experiment on MALME-3M melanoma; 5.63% (active) in the experiment with MDA-MB-231 breast; 62% in the experiment with RXF 393 renal; 27.6% in the experiment on SF-268 CNS; 47.2% in the experiment on SF-295 CNS; -10.9% (active) with SF-539 CNS. Also, the figures for the growth in the experiment with UACC-257 melanoma and in the experiment on M14 melanoma were 5.48% (active) and 32.6%, respectively.
Take `O=C(Nc1ccc(N=Cc2ccccc2O)cc1)NC1C=c2ccccc2=CC1` (stereo not given): the growth is 100% with NCI-H23 lung; 87.8% with NCI-H226 lung; 98.6% with NCI-H322M lung; 101% with HOP-62 NSCLC; 108% in the experiment with NCI-H460 lung; 109% in the experiment with HOP-92 NSCLC. Moreover, the growth is 93.3% in the experiment with NCI-H522 lung; 87.9% in the experiment with A549/ATCC NSCLC; 98.2% with 786-0 renal; 117% with COLO 205 colon; 102% in the experiment on DU-145 prostate; 87% in the experiment with K-562 leukemia. In addition, the growth is 99.1% in the experiment with MALME-3M melanoma; 92% in the experiment on MDA-MB-231 breast; 108% in the experiment on RXF 393 renal; 91.9% with SF-268 CNS; 102% in the experiment with SF-295 CNS; 100% with SF-539 CNS. Also, the growth was 91.6% in the experiment on UACC-257 melanoma and 110% in the experiment with M14 melanoma.
As to `Cc1c(Cl)cccc1NC(=O)c1sc2nc3c(cc2c1N)CCCCCC3`, the growth in the experiment on NCI-H23 lung was 42.7%; with NCI-H226 lung it was 52.2%; with NCI-H322M lung, 45.6%; with HOP-62 NSCLC, 30.6%; in the experiment with NCI-H460 lung, 8.77% (active); in the experiment on HOP-92 NSCLC, 29.3%. Also, the growth is -27.7% (active) in the experiment with NCI-H522 lung; 19.1% in the experiment on A549/ATCC NSCLC; 23.3% with 786-0 renal; -12% (active) with COLO 205 colon; 9.29% (active) with DU-145 prostate; 9.93% (active) in the experiment on K-562 leukemia. In addition, the growth in the experiment on MALME-3M melanoma is 58%; with MDA-MB-231 breast, 34.2%; in the experiment with RXF 393 renal, 12.2%; in the experiment with SF-268 CNS, 35.7%; in the experiment with SF-295 CNS, 24.6%; with SF-539 CNS, 0.159% (active). The growth was 59.6% in the experiment with UACC-257 melanoma and 8.66% (active) in the experiment on M14 melanoma.
For `CC(C)(C)c1nn(-c2ccccc2)c2c1COCN2Cc1ccc(Cl)cc1`, the growth was 84.7% in the experiment on NCI-H23 lung; 87.5% with NCI-H226 lung; 101% in the experiment with NCI-H322M lung; 93% in the experiment on HOP-62 NSCLC; 81.1% in the experiment on NCI-H460 lung; 83.1% with HOP-92 NSCLC. The growth was 4.77% (active) with NCI-H522 lung; 115% with A549/ATCC NSCLC; 90% in the experiment with 786-0 renal; 101% in the experiment with COLO 205 colon; 103% in the experiment on DU-145 prostate; 47.5% in the experiment on K-562 leukemia. In addition, the growth with MALME-3M melanoma is 90.2%; in the experiment on MDA-MB-231 breast, 95.1%; in the experiment on RXF 393 renal it was 100%; in the experiment with SF-268 CNS, 103%; in the experiment on SF-295 CNS, 95.9%; in the experiment on SF-539 CNS, 83.6%. For the same compound, the growth with UACC-257 melanoma is 114%; in the experiment on M14 melanoma, 91.8%.
`COc1ccc(-n2cc(COc3ccc4c5ccnc(C)c5n(CC(C)C)c4c3)nn2)cc1`: the growth in the experiment with NCI-H23 lung was 61.9%; with NCI-H226 lung, 52.3%; in the experiment with NCI-H322M lung, 88.7%; in the experiment on HOP-62 NSCLC, 56.6%; with NCI-H460 lung, 69.5%; in the experiment with HOP-92 NSCLC, 44.9%. Besides, the growth in the experiment with NCI-H522 lung is 37.3%; in the experiment with A549/ATCC NSCLC, 67.1%; in the experiment with 786-0 renal it was 73.9%; in the experiment with COLO 205 colon, 68.6%; in the experiment with DU-145 prostate it was 88.3%; in the experiment with K-562 leukemia, 27.3%. In addition, the growth in the experiment on MALME-3M melanoma was 71.2%; in the experiment with MDA-MB-231 breast, 73.1%; with RXF 393 renal it was 57.5%; in the experiment with SF-268 CNS, 79%; in the experiment with SF-295 CNS, 60.6%; with SF-539 CNS, 82.6%. For the same compound, the figures for the growth in the experiment with UACC-257 melanoma and with M14 melanoma were 52.7% and 71.5%, respectively.
On to `[2H]c1cc2c(c([2H])c1F)/C(=C/c1[nH]c(C)c(C(=O)NCCN(CC)CC)c1C)C(=O)N2`, for which the growth was 43.5% with NCI-H23 lung; 40.5% in the experiment on NCI-H226 lung; 47.7% in the experiment on NCI-H322M lung; 28.9% in the experiment with HOP-62 NSCLC; 47.5% in the experiment with NCI-H460 lung; 26.6% in the experiment on HOP-92 NSCLC. In addition, the growth is 62.4% in the experiment with NCI-H522 lung; 56.5% in the experiment on A549/ATCC NSCLC; 32.5% with 786-0 renal; 38.3% with COLO 205 colon; 34.6% in the experiment with DU-145 prostate; 55.3% with K-562 leukemia. In addition, the growth in the experiment with MALME-3M melanoma was 10.8%; in the experiment with MDA-MB-231 breast, 67.7%; in the experiment with RXF 393 renal, 25%; in the experiment on SF-268 CNS, 57.7%; in the experiment on SF-295 CNS, 85.1%; in the experiment with SF-539 CNS it was 45.3%. Also, the growth was 69.2% with UACC-257 melanoma and 20.6% in the experiment on M14 melanoma.
Regarding `S=C(Nc1ccc(Cl)cc1)c1ccccn1`, the growth in the experiment on NCI-H23 lung is 83%; in the experiment on NCI-H226 lung, 88.1%; in the experiment with NCI-H322M lung, 97.2%; in the experiment with HOP-62 NSCLC it was 78.3%; with NCI-H460 lung, 101%; in the experiment on HOP-92 NSCLC, 77.1%. Further, the growth with NCI-H522 lung is 73.7%; with A549/ATCC NSCLC it was 88.9%; with 786-0 renal, 93.2%; with COLO 205 colon, 110%; in the experiment on DU-145 prostate it was 105%; in the experiment on K-562 leukemia it was 90%. In addition, the growth in the experiment with MALME-3M melanoma is 85.2%; in the experiment on MDA-MB-231 breast, 93.1%; in the experiment with RXF 393 renal, 97.8%; with SF-268 CNS, 96.5%; in the experiment with SF-295 CNS, 91.4%; in the experiment on SF-539 CNS, 102%. For the same compound, the values for the growth with UACC-257 melanoma and with M14 melanoma were 91.1% and 103%, respectively.
Consider `Cc1c(O)c(=O)ccn1-c1nc2ccccc2s1`, for which the growth in the experiment with NCI-H23 lung is 102%; in the experiment with NCI-H226 lung it was 92.5%; with NCI-H322M lung it was 88%; in the experiment on HOP-62 NSCLC it was 87.3%; in the experiment with NCI-H460 lung, 99.3%; in the experiment with HOP-92 NSCLC it was 98.4%. Further, the growth was 75.4% in the experiment on NCI-H522 lung; 92.5% with A549/ATCC NSCLC; 84.6% with 786-0 renal; 96.4% in the experiment on COLO 205 colon; 103% with DU-145 prostate; 110% with K-562 leukemia. Besides, the growth in the experiment with MALME-3M melanoma is 96.6%; with MDA-MB-231 breast it was 93.2%; in the experiment on RXF 393 renal, 87.8%; with SF-268 CNS it was 90.6%; in the experiment on SF-295 CNS it was 105%; in the experiment on SF-539 CNS, 102%. Besides, the results for the growth in the experiment on UACC-257 melanoma and with M14 melanoma were 90% and 84.2%, respectively.
